According to PubChem BioAssay (NCI):
This is part of a sample that, as a whole, favours compounds with a hit. Of some 83,000 tested, about 20% had one in any assay.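 Values shown are percent growth following 48 h exposure of cells in 96-well plates to a single concentration of compound; below 10 was considered active.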 Unmarked numbers belong to inactive results. The source made the active and inactive calls.

System: NCI-H23 lung
Assay: NCI-60 one-dose screen, 48 h (100 = growth as untreated, 0 = no growth, -100 = all killed)
Settings: 10 µM unless noted

SMILES | growth [%]
O=C(CCCCCCN1CC(=O)N2[C@H](c3ccc(Br)cc3)c3[nH]c4ccccc4c3C[C@@H]2C1=O)NO | 53
NNCCc1ccc(NC(=O)CCCc2ccc(C(=O)Nc3ccccc3N)cc2)cc1 | 76.5
Cc1cccc[n+]1C1c2ccccc2-c2ccccc21 | 103
CN(C)S(=O)(=O)Oc1ccc(-c2sc3cc(OS(=O)(=O)N(C)C)ccc3c2C(=O)c2ccc(OCCN3CCCCC3)cc2)cc1 | 74.4

System: NCI-H226 lung
Assay: as above
Settings: 10 µM unless noted

SMILES | growth
C[C@@H]1O[C@@H](O[C@@H]2C[C@H](c3ccc4c(c3O)C(=O)C3=C(C4=O)[C@@]4(O)C(=O)C[C@](C)(O)C[C@@]4(O)C=C3)O[C@H](C)[C@H]2O)CC[C@@H]1O[C@H]1C[C@@H](O)[C@H](O)[C@@H](C)O1 | 116%
CC(=O)OC(c1ccccc1)C1CCOC1=O (centres undefined) | 93.6%
C=CCN1C(=O)c2cccc3c(N4CCOCC4)ccc(c23)C1=O | -2.43% (active)
O=C(CCSc1nnc2n(Cc3ccccc3)c(=O)c3c4c(sc3n12)CCCC4)N1CCN(c2ccccc2)CC1 | 100%
CC1=CCC(OC(=O)C(C)(C)CC(O)(C(C)O)C(O)C2(C)C=CC(Cc3ccc(C(C)C)cc3)(C(C)C)CC2)(C(C)C)CC1 (centres undefined) | 92.3%
c1ccc(CCNc2c3ccccc3nc3ccccc23)cc1 | 56.3%
CCCCNc1nnc2n(Cc3ccccc3)c(=O)c3c4c(sc3n12)CCCC4 | 50.8%
COc1ccc2cc(-c3ccnc4c(N=Nc5ccc(Cl)cc5)c(N)nn34)ccc2c1 | 90.2%
CCO/C=N/C1=C(C#N)C(c2ccc(F)cc2)c2sc3c(F)cccc3c2O1 (centres undefined) | 67.8%
COc1cc2nc3sc(C(=O)Nc4ccc(C(=O)OC(C)C)cc4)c(C(=O)Nc4ccc(Cl)cc4C)n3c(=O)c2cc1OC | 103%
O=C(c1c[nH]c2ccccc12)c1n[nH]c(=S)n1-c1cccc(Br)c1 | 83.1%
O=c1cc(-c2ccccc2)[nH]c2ncc(-c3ccc(F)cc3)n12 | 86.6%
Clc1c(Cl)[n+](Cc2ccc3ccccc3c2)cn1Cc1ccc2ccccc2c1 | 44.4%
COc1ccc(/C=C/C(=O)c2cc(OC)c(OC)c(OC)c2)cc1OCC(=O)Nc1nc2ccc(OC(F)(F)F)cc2s1 | 40.6%
COc1cccc(Nc2ncnc3cc(NC(=O)CCl)ccc23)c1 | -48.3% (active)
COc1cc(/C=C/C(=O)c2ccc(-n3cc(CN4CCN(c5cc6c(cc5F)c(=O)c(C(=O)O)cn6C5CC5)CC4)nn3)cc2)ccc1O | 82.1%
C=C(C)[C@@H]1CCC[C@]2(C(=O)O)CC[C@]3(C)[C@@H](CC[C@@H]4[C@@]5(C)C/C(=C/c6ccncc6)C(=O)C(C)(C)[C@@H]5CC[C@]43C)[C@@H]12 | 36.1%
O=C(N/N=C\c1cccc([N+](=O)[O-])c1)N/N=C/c1cccc([N+](=O)[O-])c1 | 92.4%
O=C(Cn1nnc2ccccc21)N/N=C/c1c[nH]c2ccccc12 | 77%
Cn1cc(-c2csc(-c3c[nH]c4ccc(F)cc34)n2)c2ccnc(Cl)c21 | 62.1%
CCNC(=O)Oc1ccc(/C(=C(/CC)Cc2ccccc2)c2ccc(OCCN3CCCC3)cc2)cc1 | 99.4%
CC(=O)c1sc2sc(C(C)=O)c(C)c2c1C | 42.5%
CN1C(=O)/C(=C/c2ccc(C(=O)Nc3ncc(Cc4cccc(Cl)c4)s3)cc2)SC1=S | 64.5%
COc1ccc(C2=CC(c3cc(OC)c(OC)c(OC)c3)n3ncnc3N2)cc1 (centres undefined) | 51.1%
Cc1ccc(Cl)cc1NC(=O)c1sc2nc3c(cc2c1N)C(=O)CCC3 | 88.3%
COc1ccc(/C=C/C(c2cc(OC)c(OC)c(OC)c2)n2cncn2)cc1 (centres undefined) | 76%
Cc1ncc(C(=O)Nc2ccc(CN3CCN(C)CC3)c(C(F)(F)F)c2)cc1C#Cc1cnc(N)c2ncccc12 | 42.6%
Cc1ccc(C(=O)c2ccc(CC(=O)NN3C(=O)c4ccccc4C3=O)n2C)cc1 | 97.8%
CN(C)CCCC1(c2ccc(F)cc2)OCc2cc(-c3ccc4cc[nH]c4c3)ccc21 (centres undefined) | 95.2%
O=C(/C=C/c1cccc(Cl)c1Cl)Nc1ncc(Cc2ccccc2Cl)s1 | 67.7%
